Experimental data taken from PubChem BioAssay AID1347131 (National Center for Advancing Translational Sciences (NCATS), 2019).
Screen size: about 410,000 compounds; about 2,000 (0.49%) were called active. About 8% were inconclusive and are not listed. The sample as a whole holds a higher share of actives than the screen did. Values without a mark were called inactive. The call rests on the fitted dose curve; tested in HEK293 reporter line.

Assay: qHTS Assay for Foot and Mouth Disease Virus Antivirals: Primary Screen against the MLPCN compound library; further: nearly all actives have a fitted effect of over 55% in size
Details: FMDV antiviral cell-based qHTS; series mostly up to 57.9 µM; activity, negative = inhibition: at the top concentration
Potency means the concentration at half of the fitted maximal effect.

| Compound | activity, negative = inhibition | Potency |
| --- | --- | --- |
| CCC(=O)N1CCc2cc(Br)cc(S(=O)(=O)CCC(=O)NCc3ccccc3OC)c21 | -75.9% |  |
| COc1ccc(CC(=O)Nc2cccc(-c3csc(C)n3)c2)cc1 |  | 20 µM (active) |
| CCc1nnc(NC(=O)c2nc(S(=O)(=O)Cc3ccccc3)ncc2Cl)s1 |  | 20 µM (active) |
| CC(C)CN1CCN(C(=O)COC(=O)c2ccc(S(C)(=O)=O)c([N+](=O)[O-])c2)CC1 | -34% |  |
| O=C(C1=C[C@H](c2ccc3c(c2)OCO3)C[C@H](OCc2ccc(CO)cc2)O1)N1CCN(Cc2ccc3c(c2)OCO3)CC1 | -38% |  |
| CS(=O)(=O)c1ccc(C(=O)OCC(=O)NCc2cccs2)cc1[N+](=O)[O-] |  | 25.1 µM (active) |
| CC(C)(C)NC(=O)NC(=O)CN1CCN(C(c2ccccc2)c2ccccc2)CC1 | -40.2% |  |
| O=C(c1ccc(F)cc1)N1CCC(c2nc(-c3ccc(S(=O)(=O)N4CCCC4)cc3)no2)CC1 | -35.1% |  |
| COc1cc2c(cc1OC)CN(C(=O)c1cc(Cl)nc(Cl)c1)CC2 | -38.8% |  |
| CCN(CC)S(=O)(=O)c1cccc(NC(=O)COC(=O)c2cncc(Br)c2)c1 | -37.1% |  |
| O=C(/C=C/c1ccco1)N1CCN(C/C=C/c2ccccc2)CC1 | -36.1% |  |
| Cc1cccnc1Nc1nc(-c2ccccn2)cs1 |  | 11.2 µM (active) |
| COC(=O)c1nnn(-c2nonc2N)c1CSc1nc2ccccc2s1 | -35.5% |  |
| CC1=CN2C(=N)/C(=C/c3ccco3)C(=O)N=C2S1 |  | 12.6 µM (active) |
| CCn1cc(C(=O)OCC(=O)OC2CC(C)CCC2C(C)C)c(=O)c2ccc(C)nc21 (stereo unspecified) |  | 22.4 µM (active) |
| CCOc1ccc2nc(NC(=O)c3cccn(Cc4ccc(C)cc4)c3=O)sc2c1 | -27% |  |
| CCOc1ccccc1CNC(=O)CSc1n[nH]c(-c2ccccc2)n1 | -36.7% |  |
| COc1cc(SC)ccc1C(=O)Nc1ccccn1 |  | 17.8 µM (active) |
| CCOc1ccc(CN2CCNC(=O)C2CC(=O)NCCc2nc(C)c3c(n2)CCC3)cc1 (stereo unspecified) | -54% |  |
| COc1ccc(CCNC(=O)CSc2nnc(-c3ccccc3)c3ccccc23)cc1OC | -34.5% |  |
| O=C(Nc1ccc(N2CCOCC2)c(Cl)c1)c1c(F)c(F)c(F)c(F)c1F | -42.1% |  |

| Compound | activity, negative = inhibition | Potency |
| --- | --- | --- |
| Cc1cc(OCCCCN2C(=O)NC(C)(C)C2=O)cc(C)c1Cl | -34.5% |  |
| CC(=O)Nc1ccc(S(=O)(=O)c2ccc([N+](=O)[O-])cc2)cc1 | -32.5% |  |
| CCc1ccc(-n2c(=O)c3c4c(sc3n(CC(=O)N3CCCCC3CC)c2=O)CCC4)cc1 (stereo unspecified) | -31.9% |  |
| C=CCn1c(SCC(=O)Nc2nc3ccccc3s2)nnc1-c1ccccc1O |  | 25.1 µM (active) |
| CCc1ccc(NC(=O)c2sc3nc(C)nc(N4CCN(c5ccccn5)CC4)c3c2C)cc1 | -84.8% |  |
| COc1ccc(/C=N/Nc2cc(C)nc3ccccc23)cc1 | -31% |  |
| CCCC(=O)N1CCN(c2nc(CC(C)C)c3c(c2C#N)CCC3)CC1 | -32% |  |
| CSc1ccccc1OCc1cc(C(=O)NCC(C)(C)N2CCOCC2)no1 | -23.1% |  |
| Cc1cccc(NC(=O)c2ccc3c(=O)n4c(nc3c2)CCCCC4)n1 |  | 12.6 µM (active) |
| Cc1ccc(NC(=O)COC(=O)C2CC2C)c(S(=O)(=O)N2CCCCC2)c1 (stereo unspecified) | -31.9% |  |
| O=S(=O)(Nc1ccc2ccccc2n1)c1ccc2c(c1)CCO2 | 113% |  |
| Cc1cc2oc(C(=O)NC3CCS(=O)(=O)C3)cc(=O)c2cc1C (stereo unspecified) | -51.9% |  |
| Cc1cc2sc3ccc(C#CC4(O)CCCCC4)cc3c(=O)c2cc1C | -99.3% |  |
| C=CC[C@@H](CC(=O)OC(C)(C)C)C(=O)OC[C@@H]1CCCN1C(=O)[C@@H](CC=C)CC(=O)N[C@H](CO)Cc1ccccc1 |  | 14.1 µM (active) |
| Cc1cc(C)n2nc(SCc3ccc(F)cc3Cl)nc2n1 | -20.5% |  |
| CC(=O)C1=C(c2ccc(F)cc2)N(C(C)=O)n2c(nnc2C2CCCCC2)S1 | -32.7% |  |
| CCOc1ccc(Nc2c3c(nc4nncn24)CCC3)cc1 | -34.4% |  |
| NC(=O)[C@@H]1CC2(CC(c3cccc(NC(=O)CC(c4ccccc4)c4ccccc4)c3)=NO2)CN1C(=O)COc1ccc(Cl)cc1 (stereo partly specified) | -32.3% |  |
| Cc1ccc(-c2noc(-c3ccc(N4CCCCC4)c([N+](=O)[O-])c3)n2)cc1 | -32.2% |  |
| C=CCN1CC[C@]23c4c5ccc(O)c4O[C@H]2/C(=N/NC(=O)c2ccccc2)CC[C@@]3(O)[C@H]1C5 | -28.3% |  |
| Cc1ccc2c(CC(=O)N3CCN(S(=O)(=O)c4cccs4)CC3)coc2c1 | -31.8% |  |

| Compound | activity, negative = inhibition | Potency |
| --- | --- | --- |
| O=C(COC(=O)c1ccco1)Nc1ccc2[nH]c(=O)[nH]c2c1 | -32.9% |  |
| O=C(NC1CCC(=O)N(CCOc2ccccc2)CC1)OCc1ccccc1 (stereo unspecified) | -29% |  |
| CSc1nc2ccccc2n1C(=O)NC1CCCCC1 | -34.5% |  |
| N#CC(=C=[N-])c1nc2ccccc2nc1-[n+]1ccccc1 | -31.6% |  |
| COC(=O)c1ccc(COc2ccc(/C=N/NC(N)=S)cc2)o1 | -33% |  |
| CN(C)S(=O)(=O)N1CCc2ccc(NC(=O)c3ccc(C(F)(F)F)cc3)cc2C1 | -41% |  |
| CC1(C(=O)Nc2cccc(Oc3ccccc3)c2)CCN1Cc1cccc2c1OCO2 (stereo unspecified) | -31.1% |  |
| CCc1nnc(NC(=O)c2cccc(C(=O)Nc3nnc(CC)s3)n2)s1 | -20% |  |
| Cc1cc(C)c(C(N)=O)c(SCC(=O)c2cc(C)c(C)cc2C)n1 | -34.3% |  |
| O=C(c1cc2ccc3cccnc3c2[nH]1)N1CCN(c2cccc(Cl)c2)CC1 | -32.5% |  |
| COc1cc(/C=C2/CCc3ccccc3C2=O)cc(OC)c1OC | -30.1% |  |
| COc1cccc(CNC(=O)Cn2cc3c(n2)-c2c(oc(C(=O)N4CCOCC4)c2C)CC3)c1 | -31.3% |  |
| CCCOc1ccc(C(=O)Nc2ccc3oc(-c4cccc(Cl)c4Cl)nc3c2)cc1 | -34.3% |  |
| Nc1nc2ccccc2n1C(=O)c1ccc(F)cc1 |  | 12.6 µM (active) |
| Cn1c(=O)[nH]c(=O)c2c1nc(NCc1ccccc1)n2CCCc1ccccc1 | -45.3% |  |
| COc1ccccc1NS(=O)(=O)c1cccc(C(=O)N/N=C/c2ccc(N3CCOCC3)cc2)c1 | -31.5% |  |
| CN(CC(=O)Nc1ccc(Cl)cc1)CC(=O)Nc1sc2c(c1C(N)=O)CCC2 | -41.6% |  |
| O=C(c1ccc(=O)n(Cc2ccccc2)n1)N1CCN(C/C=C/c2ccccc2)CC1 |  | 15.8 µM (active) |
| COc1ccc(NC(=O)NC23CC4(C)CC(C)(CC(C)(C4)C2)C3)cc1OC | -34.1% |  |
